# Screening data (PubChem)
# Y pestis TopoI – Yersinia pestis topoisomerase I inhibitors, primary screen, biochemical, cleavage product accumulation, plate reader, single point; DNA topoisomerase I (Yersinia pestis CO92); Y. pestis Topo-I cleavage product accumulation; activity, % at 10 µM; 360,000 tested, 0.064% active; AID 504884, 2011; in the data active = activity above about 50%, passing the limit was not always enough
# TcdB inh – TcdB glycohydrolase inhibitors, primary screen, biochemical, single point, plate reader | Toxin B (Clostridioides difficile), P18177 | TcdB glycohydrolase enzymatic assay | inhibition, % at 9.99 µM | 350,000 tested, 0.24% active | AID 652162, 2013; in the data active = inhibition above about 10%
# Vc quorum ag-1 – inducers of Vibrio cholerae quorum light production without autoinducers, primary screen, BH1578 luxS cqsA deficient, single point. V. cholerae BH1578 lux reporter, luminescence, 6 h. activation, % at 18.7 µM. 350,000 tested, 0.16% active. AID 588436, 2011; in the data active = activation mostly above about 9.7%, no sharp cut-off
# Mtb BioA inh – M. tuberculosis BioA enzyme inhibitors, primary screen, biochemical, plate reader, single point, HTS | 7,8-diaminopelargonic acid synthase BioA (Mycobacterium tuberculosis) | purified M. tuberculosis BioA enzyme | inhibition, % at 9.99 µM | 360,000 tested, 0.096% active | AID 602481, 2012; in the data active = inhibition above about 40%
# FadD28 FP inh – inhibitors of FadD28 bisubstrate probe binding, primary screen, biochemical, fluorescence polarization, single point; AID 588549, 2011; 360,000 tested, 0.22% active; inhibition, % at 12.5 µM; Mycobacterium tuberculosis FadD28 fatty-acid-AMP ligase; in the data active = inhibition above about 8.5%, passing the limit was not always enough
# Vc quorum ag-2 – V. cholerae lux activation without autoinducers – BH1578 luxS cqsA deficient, cherry-pick, plate reader, dose response. shares compounds with Vc quorum ag-1. V. cholerae BH1578 lux reporter, luminescence, 6 h. activation, % at 50 µM. 620 tested, under 10 active; call rule not given here
# HeLa 24h tox – HeLa cell cytotoxicity, dose response, cytotoxicity control, 24 h, dry powder. shares compounds with Vc quorum ag-1. HeLa viability, CellTiter-Glo ATP luminescence. activity change, negative = cytotoxicity, % at 35 µM. 25 tested, under 10 active;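 active = signal drop with fitted half-maximal concentration at or below twice the highest valid dose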
# Starred values were filed as active, the others as inactive; i = inactive; . = not tested or not shown; + = active, no number. The list is not random: actives were taken first. Their share in the collection is about 0.61%.
SMILES,Y pestis TopoI,TcdB inh,Vc quorum ag-1,Mtb BioA inh,FadD28 FP inh,Vc quorum ag-2,others
CSc1ccccc1NC(=O)COc1ccc(S(=O)(=O)N2CCCC2)cc1,1,.,12,-1,-2,0,
C[C@@H]1CN([C@H](C)CO)C(=O)c2cccc(NC(=O)C3CC3)c2O[C@@H]1CN(C)S(=O)(=O)c1cccs1,.,-1,.,-1,.,.,
Cc1cc(C(=O)CSc2nnnn2-c2ccc(O)cc2)c(C)n1Cc1ccc2c(c1)OCO2,-2,.,0,-1,-6,.,
O=C(C[C@H]1CC[C@@H]2[C@H](COC[C@@H](O)CN2S(=O)(=O)c2cccc(Cl)c2)O1)Nc1ccccc1,.,1,.,5,.,.,
Cc1ccc(CN(Cc2cc3cc(C)ccc3[nH]c2=O)C(=O)N2CCOCC2)cc1,2,.,17*,0,-2,7,
O=C(CCc1nc(-c2ccccc2)no1)N1CCCC1,-8,.,313*,2,-2,565,
C[C@H]1CN([C@@H](C)CO)C(=O)c2cccc(NC(=O)C3CC3)c2O[C@H]1CN(C)S(=O)(=O)c1cccs1,8,0,24,-3,-1,0,
Clc1ncnc2scc(-c3ccccc3)c12,6,.,12,2,-6,0,
CC(=O)Nc1cccc2cc(S(=O)(=O)O)ccc12,.,0,.,.,-3,.,
CCC(=O)c1ccc(N2CCCCCC2)c(F)c1,-1,.,44*,0,0,-100,
O=C1NC(=O)C(=Cc2ccc(Cl)c(Cl)c2)S1,9,1,-1,-2,-19,.,
Cc1noc(C)c1NC(=O)Nc1cccc2c1O[C@H](CN(C)S(=O)(=O)c1cccs1)[C@@H](C)CN([C@H](C)CO)C2=O,12,0,12,1,-1,0,
CC1CCN(S(=O)(=O)c2ccc(NC(=O)c3ccncc3)cc2)CC1,19,2,-2,-1,-6,.,
Cc1nn(-c2ccccc2)c(C)c1NC(=O)COC(=O)c1cc(Br)ccc1O,7,0,27,-1,1,1,
C[C@H](NC(=O)C[C@@H]1C=C[C@H](NC(=O)c2cccnc2)[C@@H](CO)O1)c1ccccc1,.,-3,.,-2,.,.,
CCCNC(=O)COC(=O)/C=C/c1ccc(C)o1,5,1,+,.,-3,i,
CCS(=O)(=O)N1CCN(C(=O)CCC2CCCC2)CC1,9,.,28*,0,-1,6,
CCn1c(CC(=O)Nc2cccc(Cl)c2Cl)nnc1SCCOc1ccc(OC)cc1,7,0,.,.,-1,i,HeLa 24h tox=7
O=c1ncn(-c2cccc(Cl)c2)c2ccccc12,-8,0,+,.,0,619,HeLa 24h tox=0
Cc1ccc(S(=O)(=O)Nc2ccc3c(c2)C(=O)N([C@H](C)CO)C[C@H](C)[C@@H](CN(C)S(=O)(=O)c2ccc(Cl)cc2)OCCCC[C@@H](C)O3)cc1,.,.,.,-1,.,.,
CN1CC(=O)N(CC(=O)Nc2ccc3c(c2)CCC3)C1=O,-10,8,36*,-1,-4,0,
O=C(COC(=O)c1ccc(O)cc1)c1ccc2c(c1)OCCO2,2,2,14,-3,3,6,
O=C(c1ccc(C(=O)N2CCOCC2)nc1)N1CCOCC1,-3,.,17*,2,-2,0,
Cc1ccccc1-n1nnnc1-c1ccccc1,-5,.,27,-1,0,0,
C[C@@H]1CN([C@@H](C)CO)C(=O)Cc2cc(NC(=O)NC3CCCCC3)ccc2O[C@H]1CN(C)CC1CCCCC1,.,1,.,1,.,.,
CC1CCCN(C(=O)Cn2c(-c3nonc3N)nc3ccccc32)C1 (stereo not given),0,.,14,-2,0,1,
O=C(Nc1nnc(C2CC2)s1)c1cccc(S(=O)(=O)N2CCc3ccccc32)c1,12,.,19,-1,0,0,
COc1ccc(NC(=O)N2CCC3(CC2)CN(C(=O)C2CCC2)[C@H](CO)c2c3c3ccc(OC)cc3n2C)cc1,.,0,.,.,.,.,
Cc1ccc(NC(=O)N2CCc3ccccc32)cc1C,2,6,0,.,-4,.,
